Data reported in PubChem BioAssay (Tox21).
Several values for one entry are separate records, joined by “and”; a condition that tells them apart may be missing. Identical values can stand only once. Results filed as inconclusive are left out. Activity calls are given as the source filed them. The call rests on the fitted dose curve.

experiment: qHTS assay to identify small molecule agonists of the progesterone receptor (PR) signaling pathway - cell viability counter screen (AID 1346799); settings: PR-UAS-bla HEK293T viability, CellTiter-Glo luminescence, 16 h; series mostly up to 92.4 µM; activity change, negative = cytotoxicity: at the top concentration; further: nearly all actives have a fitted effect of over 45% in size
Description: National Center for Advancing Translational Sciences [NCATS]
NIH Chemical Genomics Center [NCGC]
U.S. Environmental Protection Agency [EPA]
National Institutes of Environmental Health Sciences [NIEHS]
National Toxicology Program [NTP]
U.S. Food and Drug Administration [FDA]
Progesterone receptor (PR), a nuclear hormone receptor, plays an important role in development, metabolic homeostasis and reproduction. It is activated by the steroid hormone progesterone. Endocrine disrupting chemicals (EDCs) and their interactions with steroid hormone receptors like PR causes disruption of normal endocrine function. To identify the compounds that stimulate PR signaling, a PR-UAS-bla GripTite cell line i.e. PR-UAS-bla HEK293T (Invitrogen, Carlsbad, CA, USA) containing a beta-lactamase reporter gene under the control of an UAS response element was used to screen Tox21 10K compound library. The cytotoxicity of the Tox21 compound library against the PR-bla cell line was tested in parallel by measuring the cell viability using CellTiter-Glo assay in the same wells.
Tox21 Assay Protocol Summary:
PR-UAS-bla HEK293T cells were dispensed at 3,000 cells/5 uL of assay medium containing 2% charcoal stripped FBS per well into black wall/clear-bottom 1536-well plates using a Multidrop Combi (ThermoFisher Scientific, Waltham, MA) dispenser. After the assay plates were incubated at a 37C and 5% CO2 for 6 hr, 23 nL of compounds dissolved in DMSO, positive controls or DMSO only was transferred to the assay plate by a Pintool station (Kalypsys, San Diego, CA). The plates were incubated at 37C and 5% CO2 for 16 hr. Then 1 uL of LiveBLAzer B/G FRET substrate was added using a Flying Reagent Dispenser (FRD, Aurora Discovery, San Diego, CA), the plates were incubated at room temperature for 2 hours, and fluorescence intensity was measured by an Envision plate reader (PerkinElmer, Shelton, CT). For cell viability readout that measures cytotoxicity, 4 uL/well of CellTiter-Glo reagent was added into the assay plates using a FRD. After 30 min incubation at room temperature, the luminescence intensity in the plates was measured using a ViewLux (PerkinElmer) plate reader.
On the % scale 0 is the no-effect control and ±100 the full control effect; potency means the concentration at half of the fitted maximal effect.

SMILES | Potency | activity change, negative = cytotoxicity
CCCCCCCCNC(C)C(O)c1ccc(SC(C)C)cc1 (stereo not given) | 29.8 µM (active) | 
CCCCCCCCCCC=O |  | 9.62% (inactive)
Oc1cc2ccccc2c2ccccc12 | 12.2 µM (active) | 
CCCCCCCC(=O)[O-].CCCCCCCC(=O)[O-].[Zn+2] |  | 13.2% [at 42.5 µM] (inactive)
CN1CCC(Nc2ncc3ncnc(Nc4ccc(F)c(Cl)c4)c3n2)CC1 | 9.44 µM (active) | 
Cc1cccc(N(C)C(=S)Oc2ccc3c(c2)C2CCC3C2)c1 (stereo not given) |  | 6.77% [at 42.5 µM] (inactive)
CC(C)(C)C(=O)OCOC(=O)[C@@H]1N2C(=O)[C@@H](NC(=O)[C@H](N)c3ccccc3)[C@H]2SC1(C)C |  | 5.38% [at 42.5 µM] (inactive)
CCCCCOc1ccccc1/C(=C\SC)n1ccnc1 | 7.5 µM (active) | 
O=C1Cc2cc(CCN3CCN(c4nsc5ccccc45)CC3)c(Cl)cc2N1 |  | -19.5% [at 42.5 µM] (inactive)
N=C1N=C(N)c2cc3ccccc3cc21 | 27.3 µM (active) | 
OC1(c2ccc(Cl)c(C(F)(F)F)c2)CCN(CCCC(c2ccc(F)cc2)c2ccc(F)cc2)CC1 | 13.3 µM (active) | 
CCCCCCCCCCCCCCCS(=O)(=O)Oc1ccccc1 |  | -6.72% [at 42.5 µM] (inactive)
CCc1cc(Cc2cc(CC)cc(C(C)(C)C)c2O)c(O)c(C(C)(C)C)c1 | 30.6 µM (active) | 
COc1cccc(N)c1 |  | -15.3% (inactive)
C/C(=C(/OCCOc1ccc(Cl)cc1)c1ccc(Cl)cc1Cl)n1ccnc1 | 16.8 µM (active) | 
CCOC(=O)c1nc(C(Cl)(Cl)Cl)n(-c2ccc(Cl)cc2Cl)n1 | 61.1 µM (active) | 
Nc1ccc(N)c2ccccc12 |  | 17.7% (inactive)
CN(C)c1ccc(C2(c3ccc(N(C)C)cc3)OC(=O)c3cc(N(C)C)ccc32)cc1 |  | -12.3% (inactive)
C=CC(=O)OCCn1c(=O)n(CCOC(=O)C=C)c(=O)n(CCOC(=O)C=C)c1=O | 43.3 µM (active) | 
CC1=NC(C)OC1C (stereo not given) |  | 1.32% (inactive)

SMILES | Potency | activity change, negative = cytotoxicity
CCCN(CCC)C(=O)C(CCC(=O)OCCCN1CCN(CCOC(=O)Cc2c(C)n(C(=O)c3ccc(Cl)cc3)c3ccc(OC)cc23)CC1)NC(=O)c1ccccc1 (stereo not given) |  | -6.98% [at 42.5 µM] (inactive)
CS(=O)(=O)CCNCc1ccc(-c2ccc3ncnc(Nc4ccc(OCc5cccc(F)c5)c(Cl)c4)c3c2)o1 | 15 µM (active) | 
O=c1[nH]sc2cc(Cl)ccc12 |  | -7.75% [at 42.5 µM] (inactive)
CC(C)(C)C1CCC(CC2=C(O)c3ccccc3C(=O)C2=O)CC1 (stereo not given) |  | 2.83% [at 42.5 µM] (inactive)
O=C(Nc1cccc([N+](=O)[O-])c1)c1cc2ccccc2cc1O |  | -29.6% (inactive)
C=CC(=O)OCC(CO)(COC(=O)C=C)COC(=O)C=C | 27.4 µM (active) and 30.6 µM (active) | 
CN(C)c1ccc(SC#N)cc1 |  | -13% (inactive)
Oc1cccc2cc3cccc(O)c3c(O)c12 |  | -9.58% (inactive)
O=C1C=CC(=O)N1c1ccc(Cc2ccc(N3C(=O)C=CC3=O)cc2)cc1 |  | 0.752% (inactive)
O=c1c(-c2ccccc2)c1-c1ccccc1 |  | -28.7% [at 42.5 µM] (inactive)
COc1cccc2c1C(=O)c1c(O)c3c(c(O)c1C2=O)C[C@@](O)(C(=O)CO)C[C@@H]3O[C@H]1C[C@H](N)[C@H](O[C@@H]2CCCCO2)[C@H](C)O1 |  | -5.2% [at 42.5 µM] (inactive)
NNC(=O)c1cccc(C(=O)NN)c1 |  | -22.2% (inactive)
COc1cc(/C=C/C(=O)O[C@H]2CC[C@]34C[C@]35CC[C@]3(C)[C@@H]([C@H](C)CCC=C(C)C)CC[C@@]3(C)[C@@H]5CC[C@H]4C2(C)C)ccc1O |  | 7.47% [at 42.5 µM] (inactive)
CCCCCCCCOC(=O)c1ccc(O)cc1 |  | 0.215% (inactive)
CCC(C)(C)C1CCCCC1OC(C)=O (stereo not given) |  | -0.254% (inactive)
COc1ccc(-c2ccc3cc(C(=O)O)ccc3c2)cc1C12CC3CC(CC(C3)C1)C2 |  | -23.7% [at 42.5 µM] (inactive)
COC(=O)C1=C(C)NC(C)=C(C(=O)OCCc2ccc(N3CCN(C(c4ccccc4)c4ccccc4)CC3)cc2)C1c1cccc([N+](=O)[O-])c1 (stereo not given) |  | 6.73% [at 42.5 µM] (inactive)
NC(=O)CC[C@@H]1NC(=O)[C@H](Cc2ccccc2)NC(=O)[C@H](Cc2ccc(O)cc2)NC(=O)CCSSC[C@@H](C(=O)N2CCC[C@H]2C(=O)N[C@@H](CCCN=C(N)N)C(=O)NCC(N)=O)NC(=O)[C@H](CC(N)=O)NC1=O |  | 0.262% [at 42.5 µM] (inactive)
CN(C/C=C/C#CC(C)(C)C)Cc1cccc2ccccc12 | 13.3 µM (active) | 
CCN(C(=O)N(CC)c1ccccc1)c1ccccc1 |  | 0% (inactive)
